This is an account of results in PubChem BioAssay AID431 (Sanford-Burnham Center for Chemical Genomics, 2006).

About 1,100 (1.7%) of roughly 63,000 compounds were called active.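 How the source made its calls: active means compounds whose percent cytotoxicity in the single-dose primary screen, scaled between solvent and toxic-drug controls, exceeds 50; inactive means the rest.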 Many of the other results were omitted from the sample, so actives are more common in it than they were. Results with a measured potency or affinity are listed apart.

The experiment can be described thus: cytotoxicity in KRAS-transformed pancreatic duct cells, primary screen, cell-based, fluorescence, HTS (AID 431).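 Further: 0% = DMSO solvent wells and 100% = doxorubicin-treated wells.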 The settings on record: HPDE-C7K KRASV12 cells, Alamar Blue viability, 48 h; at 10 µM; active compounds read high.
On to `COc1ccc(CCNC(=O)Cn2c(=O)n(Cc3ccco3)c(=O)c3ccc(Cl)cc32)cc1OC`, for which the cytotoxicity was 4.2% (inactive). In the case of `Cc1ccc2cc(CN(C(=O)c3ccco3)c3ccccc3)c(=O)[nH]c2c1`, the cytotoxicity is -0.6% (inactive).

Consider `O=C(Nc1ccc2snnc2c1)N1CCN(c2ccccc2)CC1`, for which the cytotoxicity was -17.1% (inactive). Then `CCCOC(=O)C1=C(C)NC2=C(C(=O)C(C(=O)OC)C(C)C2)C1c1ccc(N(CC)CC)cc1` (stereo not drawn), with -15.1% (inactive); and `O=C(Nc1cccc(Cl)c1)c1ccc2c(=O)n3c(nc2c1)CCCCC3`, with 53.7% (active). With `COc1cccc(NC(=O)NC2CCN(Cc3nnnn3Cc3ccc(F)cc3)CC2)c1`, the cytotoxicity is -3.4% (inactive). The figure for `COc1ccc(NC(=O)c2ccc(-n3nc(C)c[n+]3[O-])cc2)cc1` is -7.1% (inactive). Consider `CCOC(=O)CSc1nc2ccccc2c(=O)n1Cc1ccco1`, for which the cytotoxicity was -3% (inactive). Then `CN1CCN(Cc2ccc(OCc3ccccc3)cc2)CC1`, with 33.9% (inactive); and `CCOc1ccc(NS(=O)(=O)c2ccc(NS(C)(=O)=O)cc2)cc1`, with -17% (inactive); and `O=C(O)c1oc2ccccc2c1-n1cccc1`, with 7.2% (inactive).

`Cc1ccc(N2CC(C(=O)N3CCN(c4ccccc4)CC3)CC2=O)cc1` (stereo not drawn): the cytotoxicity was 30.6% (inactive). The figure for `CC(CN1CCCCC1)OC(=O)c1cc2ccccc2o1` (stereo not drawn) is -6.7% (inactive); for `Oc1cccc(Nc2ncnc3ccccc23)c1` it is 4.2% (inactive); for `O=S(=O)(Nc1cccc2ncccc12)c1cccs1` it is 25.3% (inactive). Then `CCn1c(-c2ccco2)nc2ccccc21`, with 5.1% (inactive); and `O=S(=O)(Nc1cccc(-c2nc3cccnc3s2)c1)c1ccc2c(c1)OCCO2`, with 50.4% (active).

For `COC(=O)c1ccccc1NC(=O)Cn1c(-c2nonc2N)nc2ccccc21`, the cytotoxicity was 41.3% (inactive). Then `N=c1n(CCN2CCCCC2)c2ccccc2n1CC(O)c1cccc(Br)c1` (stereo not drawn), with 59.4% (active).

In the case of `CCC(C)N(C(=O)COC(=O)Cc1n[nH]c(=O)c2ccccc12)C1CCS(=O)(=O)C1` (stereo not drawn), the cytotoxicity is -29.5% (inactive). As to `Cn1c(=O)c2c(nc(NCCCN3CCOCC3)n2Cc2ccc(Cl)cc2Cl)n(C)c1=O`, the cytotoxicity is 0.9% (inactive). Then `O=C(O)CCC(=O)OCC1CCCO1` (stereo not drawn), with -8.8% (inactive); and `COc1ccc(NS(=O)(=O)c2ccc(O)c(C(=O)OCC(=O)N3CC(C)OC(C)C3)c2)cc1` (stereo not drawn), with 11.2% (inactive); and `COc1ccccc1C(=O)Nc1ccc(S(=O)(=O)Nc2cc(C)on2)cc1`, with 3.1% (inactive). Then `CC(=O)c1ccc(C(=O)Nc2ccc(N3CCOCC3)cc2)cc1`, with -18.3% (inactive); and `COc1cccc(C=Nc2cc(C)on2)c1O`, with 7.3% (inactive). The figure for `COc1ccc(-c2nc(N)ncc2-c2csc(C)n2)c(O)c1` is -17.5% (inactive). For the compound `COC(=O)C(C(=O)Nc1cc(C)on1)C1CCCCCC1` (stereo not drawn), the cytotoxicity is -4.9% (inactive). Then `CC(C)(C)NC(=O)c1ccc2nccnc2c1`, with 12.3% (inactive). With `COc1cccc2c1C(=O)c1c(O)c3c(c(O)c1C2=O)C[C@@](O)(C(C)=O)C[C@@H]3O[C@H]1C[C@H](N)[C@H](O)[C@H](C)O1`, the cytotoxicity was 106% (active). Then `Cc1cccc(-n2nnc(C(=O)Nc3ccc(F)cc3)c2N)c1`, with 4.2% (inactive). Then `CCOc1ccc(-c2[nH]ncc2-c2ccc(OC)c(OC)c2)c(O)c1`, with 51.8% (active); and `C=CCn1c(SCC(=O)Nc2ccc(N(C)C)cc2)nnc1-c1cccc(C)c1`, with 33% (inactive); and `CCCOc1ccc2nc(NC(=O)OC)[nH]c2c1`, with 61.1% (active). Take `CCCNC(=O)Nc1cc(OCC)c(N2CCOCC2)cc1OCC`: the cytotoxicity is 2.8% (inactive). The figure for `COc1ccc(CCNC(=O)CSc2nc(N)c3c(C)c(C)oc3n2)cc1OC` is 4.3% (inactive).

Consider `COc1ccc(-c2cc(=O)[nH]c(NCc3ccccc3)n2)cc1`, for which the cytotoxicity is 7.1% (inactive). On to `O=C(N1CCOCC1)N1CCN(c2ccccn2)CC1`, for which the cytotoxicity was -19.2% (inactive). The figure for `Cc1cccc(Nc2nc(-c3ccccn3)cs2)n1` is 10.2% (inactive); for `COC(=O)c1ccc(OC(=O)c2ccco2)cc1` it is -32.6% (inactive); for `CC(=O)Nc1ccc(S(=O)(=O)N2CCC(c3nc4ccccc4[nH]3)CC2)cc1` it is 10.6% (inactive). In the case of `CC(=O)C1=C(C)NC(C)=C(C(C)=O)C1c1ccc(-c2ccccc2Cl)o1`, the cytotoxicity was -13% (inactive).

As for `O=C(c1ccco1)N1CCN(c2nc(C(F)(F)F)nc3c2nnn3Cc2ccccc2)CC1`, the cytotoxicity was -16.9% (inactive). `Cc1cccc(Nc2nc(N)nc(CN3CCN(c4ccccc4)CC3)n2)c1`: the cytotoxicity was -21.7% (inactive). Then `COc1ccccc1-c1noc(-c2ccccc2C(=O)N2CCOCC2)n1`, with -11.4% (inactive); and `COc1ccc(C2C3=C(Nc4ncnn42)c2ccccc2CCC3)cc1` (stereo not drawn), with -11.9% (inactive); and `Cc1c(N=C2SCC(=O)N2c2c(C)n(C)n(-c3ccccc3)c2=O)c(=O)n(-c2ccccc2)n1C`, with 15.2% (inactive).

As to `Cc1cccc2cc(C#N)c(SCCN3CCCCC3)nc12`, the cytotoxicity was 57.1% (active).

In the case of `O=C(NCCc1ccc(Cl)cc1)C1CCN(S(=O)(=O)N2CCCC2)CC1`, the cytotoxicity was -2.3% (inactive). Then `Cc1ccc(C(=O)CSC2=C(C#N)C(c3ccco3)C3=C(CCCC3=O)N2)cc1` (stereo not drawn), with 77.3% (active); and `NC(=O)c1c(NC(=O)c2cccs2)sc2c1CCCCCC2`, with 57.6% (active). The figure for `C[C@]12CC[C@@H]3c4ccc(O[C@@H]5O[C@H](C(=O)O)[C@@H](O)[C@H](O)[C@H]5O)cc4CC[C@H]3[C@@H]1C[C@@H](O)[C@@H]2O` is -13.5% (inactive). Then `CC(C)CNS(=O)(=O)c1ccc(CCC(=O)N2CCN(Cc3ccccc3)CC2)cc1`, with -1.6% (inactive); and `CSc1nc(NCc2ccco2)c2c3c(sc2n1)CN(C)CC3`, with -5.3% (inactive).

On to `N#CC1=C(N)Oc2n[nH]c(-c3cccs3)c2C1c1ccsc1` (stereo not drawn), for which the cytotoxicity was -8.3% (inactive). Then `CC1C(=O)C(C)C(c2cccs2)NC1c1cccs1` (stereo not drawn), with -4.9% (inactive); and `COc1ccccc1-c1nnc(SCC(=O)Nc2c(Cl)cccc2Cl)o1`, with -1% (inactive). As to `O=C(CSc1nnc(NCc2ccccc2)s1)c1ccco1`, the cytotoxicity was -6.2% (inactive). Then `COc1ccc2nc(NC(=O)C3CCN(S(=O)(=O)c4cnc[nH]4)CC3)sc2c1`, with 14.5% (inactive). Consider `COc1ccc(-n2nnnc2SCC(=O)Nc2cccc(NC(C)=O)c2)cc1OC`, for which the cytotoxicity was 11.1% (inactive). The figure for `COc1cc(-c2c(C#N)c(N)nc3c2c(C)nn3-c2ccc(C)c(C)c2)cc(OC)c1OC` is 57.8% (active); for `CCOC(=O)CSC1=C(C#N)C(c2ccc3c(c2)OCO3)CC(=O)N1` (stereo not drawn) it is 27.9% (inactive). `Cc1cccc(N(C)S(=O)(=O)c2cccc3nsnc23)c1`: the cytotoxicity is 14.4% (inactive). The figure for `CCC(CC)C(=O)Nc1cccc(C(=O)NCc2ccco2)c1` is -2.1% (inactive); for `COC(=O)c1c(NC(=O)c2ccoc2C)sc2c1CCC2` it is -18% (inactive). The figure for `COc1ccc(C(=O)OCCN2CCOCC2)cc1OC` is -1.7% (inactive); for `COc1cc(-c2nnc(-c3cccs3)o2)cc(OC)c1OC` it is -28.7% (inactive). The figure for `COc1cc(C(=O)Nc2ccccn2)cc(OC)c1OC` is 21.5% (inactive).
